Experimental data published in PubChem BioAssay (NCI).
This is part of a sample that, as a whole, favours compounds with a hit. Of some 83,000 tested, about 20% had one in any assay.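 A percent growth of 40 corresponds to 60% growth inhibition; 0 means no net growth; -100 means all cells died. Active threshold: below 10.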 Unmarked numbers belong to inactive results. Calls of active or inactive are those of the source.

Experiments:
Experiment in all cases: NCI-60 one-dose screen, 48 h (100 = growth as untreated, 0 = no growth, -100 = all killed)
Settings in all cases: 10 µM unless noted
HCT-15 colon = test system: HCT-15 colon
HT29 colon = test system: HT29 colon
SNB-75 CNS = test system: SNB-75 CNS
SNB-19 CNS = test system: SNB-19 CNS
U251 CNS = test system: U251 CNS
PC-3 prostate = test system: PC-3 prostate
SK-MEL-5 melanoma = test system: SK-MEL-5 melanoma
UACC-62 melanoma = test system: UACC-62 melanoma
LOX IMVI melanoma = test system: LOX IMVI melanoma
SK-MEL-28 melanoma = test system: SK-MEL-28 melanoma

SMILES | growth (HCT-15 colon) | growth (HT29 colon) | growth (SNB-75 CNS) | growth (SNB-19 CNS) | growth (U251 CNS) | growth (PC-3 prostate) | growth (SK-MEL-5 melanoma) | growth (UACC-62 melanoma) | growth (LOX IMVI melanoma) | growth (SK-MEL-28 melanoma)
Nc1nc2ccccc2c2c(=O)c3cc(F)ccc3sc12 | 98.6% | 99.8% | 93.1% | 101% | 105% | 103% | 98.5% | 102% | 99.6% | 103%
Cc1cc(=O)oc2cc(OC(=O)CN3CCN(C)CC3)ccc12 | 98.9% | 104% | 74.5% | 95.6% | 105% | 95.2% | 101% | 95.5% | 97.9% | 104%
Oc1ccc(Cl)cc1Cc1cc(Cl)cc(Cl)c1O | 41.2% | 107% | 60.5% | 34.8% | 13% | -0.0941% (active) | 5.53% (active) | -9.82% (active) | 20.2% | 31.2%
COc1cc(C)c(Cc2cnc(N)nc2N)cc1OC | 113% | 109% | 104% | 98.9% | 97.7% | 94.3% | 105% | 99.5% | 94.9% | 118%
Cc1cccc2c1S/C(=C/c1ccc([N+](=O)[O-])cc1)C2=O | 100% | 92.5% | 82.4% | 98.4% | 78.4% | 91.5% | 99.4% | 72.6% | 93.1% | 114%
NC1=NC(c2cccc(Br)c2)c2sc3ccc(Cl)cc3c2N1 (stereo not given) | 103% | 104% | 75.6% | 97.3% | 103% | 88.7% | 96.5% | 84.5% | 98.8% | 118%
CCCCNc1nc(NN2C(=O)c3cccc4cccc(c34)C2=O)nc(-n2cnc3ccccc32)n1 | 85.2% | 98% | 85.8% | 86.9% | 69.3% | 77.4% | 75.6% | 88.3% | 87.4% | 94.1%
C[C@H]1[C@H]2[C@H]3CC[C@@H]4[C@@]5(C)CC[C@H](O)C(C)(C)[C@@H]5CC[C@@]4(C)[C@]3(C)CC[C@]23CO[C@]1(C)[C@@H](C(=O)/C=C\c1cccnc1)C3 | 38.5% | 99.5% | 72.8% | 71.6% | 58.6% | 21.3% | 37% | 41.5% | 51.5% | 66.2%
Cn1cc(-c2cc3ncnc(Nc4ccc(CC(=O)Nc5cc(C(C)(C)C)on5)cc4)c3s2)cn1 | 18.6% | 27.4% | 54% | 86.1% | 54.2% | 47% | 52.1% | 30% | 25.8% | 44%
O=C(Cc1ccc(F)c(Cl)c1)Nc1cc(C2(C(F)(F)F)CC2)nn1CC1CCCCC1 | 5.75% (active) | 8.71% (active) | -8.19% (active) | 14.7% | 1.68% (active) | 0.348% (active) | -74.5% (active) | 0.508% (active) | 11.6% | 19.7%
Cc1cccc(NCc2cn(-c3ccc(C(=O)O)cc3)nc2-c2ccc(C(=O)O)cc2)n1 | 107% | 107% | 87.4% | 104% | 108% | 103% | 103% | 101% | 100% | 104%
O=C(CSc1nc2ccccc2[nH]1)Nc1cccc(Cl)c1 | 109% | 112% | 81.6% | 91.4% | 104% | 99.3% | 104% | 87.6% | 99.6% | 106%
CCN(CC)CCNc1nc2ccccc2c2c(=O)c3cc(Cl)ccc3sc12 | 39.8% | 18.3% | 29.6% | 69.5% | 39.7% | 56.7% | 74.4% | 65.4% | -58.8% (active) | 98.1%
C#C[C@]1(O)CC[C@H]2[C@@H]3CC=C4c5sc(Nc6cc(F)ccc6F)nc5CC[C@]4(C)[C@H]3CC[C@@]21C | -28.4% (active) | 8.03% (active) | -28.6% (active) | 6.38% (active) | -15.2% (active) | -8.02% (active) | 13.2% | -36.2% (active) | -77.7% (active) | -44.9% (active)
COc1ccc(OC)c(/C=C/C(=O)N/N=C/c2ccc(Cl)cc2)c1 | 29.4% | 6.49% (active) | 44% | 22.6% | 18.4% | 26.2% | 30.6% | 42.1% | 36.7% | 38.8%
O=C1CN(CCN2CC(=O)N(Cc3ccccc3)C(=O)C2)CC(=O)N1Cc1ccccc1 | 113% | 108% | 88% | 107% | 100% | 93.9% | 100% | 103% | 96.3% | 107%
CN(C)CCCNc1nc2ccccc2c2c(=O)c3cc(F)ccc3sc12 | 17.7% | 4.32% (active) | 65.6% | 68.4% | 28.5% | 50.2% | 72.6% | -53.8% (active) | -95% (active) | -42.4% (active)
CCOC(=O)C1=C(N)Oc2c(sc3c(C)cccc23)C1c1ccc(OC)cc1 (stereo not given) | 21.7% | 84.7% | -3.57% (active) | 28.8% | 26.6% | 28.7% | 52.5% | 17% | 32.3% | 46.5%
CC(C)OC(=O)Nc1ccc(-c2nc(-c3cccc(OCCN4CCOCC4)c3)c(-c3ccnc(Br)c3)[nH]2)cc1 | 4.55% (active) | 1.53% (active) | -19.3% (active) | 22.5% | 17.3% | 19.7% | 21.7% | 15.1% | 3.35% (active) | 0.701% (active)
COc1ccccc1/C=C1\Oc2cc(OCCN3CCC(Cc4ccccc4)CC3)ccc2C1=O | 52.5% | 31.2% | 83.6% | 90.8% | 78.2% | 81.8% | 90.9% | 92.1% | 70.7% | 87.5%
O=C(Cc1ccc2c(c1)OCCO2)Nc1nc2ccc(F)cc2s1 | 77.2% | 105% | 84.5% | 116% | 103% | 93.2% | 91.1% | 102% | 93.8% | 111%
CC(=O)O.CN1[CH-]N(Cc2ccc(C#N)cc2)c2ccccc21.[Ag+] | 102% | 94.7% | 94.7% | 109% | 97.4% | 91.1% | 41.7% | 112% | 91.8% | 95.3%
CCCCCCNC(=O)Oc1ccc(/C(=C(\C)c2ccc(OC)cc2)c2ccc(OCCN3CCCCC3)cc2)cc1 | 2.35% (active) | 4.52% (active) | 69.4% | 83.9% | 54.4% | 54.1% | 57.6% | 39.2% | 24.5% | 25.2%
CNc1nc2c(s1)C(c1cccc(F)c1)CC(=O)N2 (stereo not given) | 104% | 104% | 76.8% | 92.8% | 94.6% | 98.5% | 101% | 92.3% | 98.4% | 103%
O=C1CSC(c2c(Cl)cccc2Cl)N1c1nc(Cl)cc(=O)[nH]1 (stereo not given) | 123% | 111% | 113% | 103% | 112% | 73.1% | 97% | 102% | 104% | 115%
O=S(=O)(Nc1ccc(-c2nc(-c3cccc(OCCN4CCOCC4)c3)c(-c3ccnc(Br)c3)[nH]2)cc1)c1ccccc1 | 8.1% (active) | 2.67% (active) | 6.55% (active) | 48.2% | 35.2% | 15.9% | 37.5% | 28.7% | 3.47% (active) | 38.7%
COc1ccc(CNC(=O)[C@H](O)[C@@H](N)Cc2ccccc2)cc1 | 107% | 103% | 86% | 102% | 101% | 108% | 105% | 96.6% | 97.6% | 107%
